Reference: the supplement of paper PMC11732987, “Enantioselective OTUD7B fragment discovery through chemoproteomics screening and high-throughput optimisation” (Communications Chemistry, 2025)

Key:
Test in all cases: log2 ratio of Biotin-Ahx-Ub-VS probe labelling (fragment/DMSO); higher = less target engagement (more negative = stronger competition), active = hit call of the paper (q ≤ 0.05, log2 ratio ≤ -1)
Conditions in all cases: compound concentration: 200 uM; treatment time: 3 h
[1] = target: T1, USP42 (UniProt Q9H9J4)
T1 sequence (whole entry): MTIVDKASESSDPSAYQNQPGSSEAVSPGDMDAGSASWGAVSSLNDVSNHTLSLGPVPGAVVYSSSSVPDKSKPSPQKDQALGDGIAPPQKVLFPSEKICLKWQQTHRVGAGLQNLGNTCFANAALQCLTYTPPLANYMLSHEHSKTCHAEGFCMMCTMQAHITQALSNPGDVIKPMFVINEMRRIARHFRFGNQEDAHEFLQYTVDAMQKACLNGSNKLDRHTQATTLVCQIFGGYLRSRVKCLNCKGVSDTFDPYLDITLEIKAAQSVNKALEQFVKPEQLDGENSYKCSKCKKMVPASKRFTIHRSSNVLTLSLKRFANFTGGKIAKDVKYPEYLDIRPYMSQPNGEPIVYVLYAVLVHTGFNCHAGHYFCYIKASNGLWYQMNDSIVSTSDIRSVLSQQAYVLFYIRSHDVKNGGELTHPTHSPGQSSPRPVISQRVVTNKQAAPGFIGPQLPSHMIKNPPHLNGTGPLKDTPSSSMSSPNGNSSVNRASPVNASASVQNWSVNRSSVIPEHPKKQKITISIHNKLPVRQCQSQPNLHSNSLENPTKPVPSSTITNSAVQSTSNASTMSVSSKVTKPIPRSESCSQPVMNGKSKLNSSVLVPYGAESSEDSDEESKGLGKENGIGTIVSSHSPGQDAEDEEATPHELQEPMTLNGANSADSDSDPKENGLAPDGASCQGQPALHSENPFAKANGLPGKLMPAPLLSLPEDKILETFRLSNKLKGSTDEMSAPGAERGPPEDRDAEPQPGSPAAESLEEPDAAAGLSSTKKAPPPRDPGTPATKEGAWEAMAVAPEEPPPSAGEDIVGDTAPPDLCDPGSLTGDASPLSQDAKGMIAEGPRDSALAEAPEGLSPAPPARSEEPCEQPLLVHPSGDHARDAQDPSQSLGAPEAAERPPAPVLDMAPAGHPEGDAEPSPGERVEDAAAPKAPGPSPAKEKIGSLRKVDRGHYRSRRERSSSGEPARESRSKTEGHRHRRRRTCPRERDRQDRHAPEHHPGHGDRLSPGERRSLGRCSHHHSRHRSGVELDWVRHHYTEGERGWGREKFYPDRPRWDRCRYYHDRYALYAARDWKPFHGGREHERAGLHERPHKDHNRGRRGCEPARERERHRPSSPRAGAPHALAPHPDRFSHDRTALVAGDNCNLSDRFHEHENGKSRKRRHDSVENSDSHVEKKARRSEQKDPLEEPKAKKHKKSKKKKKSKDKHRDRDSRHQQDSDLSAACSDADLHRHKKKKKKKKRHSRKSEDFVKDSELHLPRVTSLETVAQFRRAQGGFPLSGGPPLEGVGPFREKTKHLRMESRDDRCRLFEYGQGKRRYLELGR
Outline: (§1)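 The table lists average log2 ratios of fragment over vehicle, from an unpaired t-test on global-median-normalised Spectronaut label-free quantities. Proteins with ≥2 unique peptides were used. Samples were HEK293T lysate (495 µg) treated in triplicate with fragment at 200 µM or vehicle for 3 h, then with Biotin-Ahx-Ub-VS (0.5 µM final) for 1 h, with labelled DUBs NeutrAvidin-enriched and run by diaPASEF LC-MS/MS.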

[2] = target: USP46 (UniProt P62068)
Chain of USP46 (P62068 whole entry): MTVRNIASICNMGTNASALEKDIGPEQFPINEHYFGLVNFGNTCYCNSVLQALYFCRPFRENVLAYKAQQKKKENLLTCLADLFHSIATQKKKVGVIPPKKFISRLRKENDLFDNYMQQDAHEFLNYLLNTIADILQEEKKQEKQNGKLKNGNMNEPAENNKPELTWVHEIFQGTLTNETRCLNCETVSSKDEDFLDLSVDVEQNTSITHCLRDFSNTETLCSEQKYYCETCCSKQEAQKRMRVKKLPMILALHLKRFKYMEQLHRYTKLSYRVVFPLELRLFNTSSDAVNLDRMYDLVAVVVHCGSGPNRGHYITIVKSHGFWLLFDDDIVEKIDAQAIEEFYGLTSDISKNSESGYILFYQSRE
Outline: as §1

[3] = target: T2, USP47 (UniProt Q96K76)
T2 sequence (whole entry): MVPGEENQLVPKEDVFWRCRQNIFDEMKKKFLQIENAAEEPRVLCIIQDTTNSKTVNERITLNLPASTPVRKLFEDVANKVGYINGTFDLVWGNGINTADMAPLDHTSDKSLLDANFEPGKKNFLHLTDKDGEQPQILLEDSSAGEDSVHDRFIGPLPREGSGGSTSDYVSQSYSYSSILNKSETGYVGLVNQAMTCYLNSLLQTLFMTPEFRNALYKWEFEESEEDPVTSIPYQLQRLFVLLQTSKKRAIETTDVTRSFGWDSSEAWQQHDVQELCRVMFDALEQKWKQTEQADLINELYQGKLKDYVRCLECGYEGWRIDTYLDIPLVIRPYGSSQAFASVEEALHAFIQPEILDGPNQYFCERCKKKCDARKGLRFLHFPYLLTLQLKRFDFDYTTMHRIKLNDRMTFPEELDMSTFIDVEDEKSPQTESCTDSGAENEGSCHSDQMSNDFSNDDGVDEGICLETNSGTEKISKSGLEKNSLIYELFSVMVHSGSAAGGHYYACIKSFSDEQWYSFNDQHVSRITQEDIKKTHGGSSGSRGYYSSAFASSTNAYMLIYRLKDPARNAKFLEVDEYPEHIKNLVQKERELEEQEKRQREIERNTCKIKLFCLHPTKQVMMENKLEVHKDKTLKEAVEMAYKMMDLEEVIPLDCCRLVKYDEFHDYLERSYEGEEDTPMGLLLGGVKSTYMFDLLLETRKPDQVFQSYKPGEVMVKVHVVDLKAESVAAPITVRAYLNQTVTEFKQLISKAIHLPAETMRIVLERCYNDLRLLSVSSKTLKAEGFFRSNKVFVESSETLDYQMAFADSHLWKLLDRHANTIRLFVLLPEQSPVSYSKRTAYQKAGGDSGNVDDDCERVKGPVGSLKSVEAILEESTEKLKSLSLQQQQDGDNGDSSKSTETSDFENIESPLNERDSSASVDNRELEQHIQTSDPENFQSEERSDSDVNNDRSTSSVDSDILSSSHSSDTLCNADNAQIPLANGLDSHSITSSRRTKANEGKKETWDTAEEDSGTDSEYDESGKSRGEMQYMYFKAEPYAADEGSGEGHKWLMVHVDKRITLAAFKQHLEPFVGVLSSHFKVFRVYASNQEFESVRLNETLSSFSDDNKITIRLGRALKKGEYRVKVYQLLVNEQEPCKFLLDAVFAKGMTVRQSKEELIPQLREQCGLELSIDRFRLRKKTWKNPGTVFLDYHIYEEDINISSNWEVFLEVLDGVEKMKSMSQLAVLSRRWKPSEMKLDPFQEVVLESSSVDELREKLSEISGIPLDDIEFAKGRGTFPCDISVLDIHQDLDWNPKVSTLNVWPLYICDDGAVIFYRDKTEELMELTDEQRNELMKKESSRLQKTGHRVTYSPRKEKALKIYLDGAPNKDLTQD
Outline: as §1

[4] = target: T3, USP48 (UniProt Q86UV5)
T3 sequence (whole entry): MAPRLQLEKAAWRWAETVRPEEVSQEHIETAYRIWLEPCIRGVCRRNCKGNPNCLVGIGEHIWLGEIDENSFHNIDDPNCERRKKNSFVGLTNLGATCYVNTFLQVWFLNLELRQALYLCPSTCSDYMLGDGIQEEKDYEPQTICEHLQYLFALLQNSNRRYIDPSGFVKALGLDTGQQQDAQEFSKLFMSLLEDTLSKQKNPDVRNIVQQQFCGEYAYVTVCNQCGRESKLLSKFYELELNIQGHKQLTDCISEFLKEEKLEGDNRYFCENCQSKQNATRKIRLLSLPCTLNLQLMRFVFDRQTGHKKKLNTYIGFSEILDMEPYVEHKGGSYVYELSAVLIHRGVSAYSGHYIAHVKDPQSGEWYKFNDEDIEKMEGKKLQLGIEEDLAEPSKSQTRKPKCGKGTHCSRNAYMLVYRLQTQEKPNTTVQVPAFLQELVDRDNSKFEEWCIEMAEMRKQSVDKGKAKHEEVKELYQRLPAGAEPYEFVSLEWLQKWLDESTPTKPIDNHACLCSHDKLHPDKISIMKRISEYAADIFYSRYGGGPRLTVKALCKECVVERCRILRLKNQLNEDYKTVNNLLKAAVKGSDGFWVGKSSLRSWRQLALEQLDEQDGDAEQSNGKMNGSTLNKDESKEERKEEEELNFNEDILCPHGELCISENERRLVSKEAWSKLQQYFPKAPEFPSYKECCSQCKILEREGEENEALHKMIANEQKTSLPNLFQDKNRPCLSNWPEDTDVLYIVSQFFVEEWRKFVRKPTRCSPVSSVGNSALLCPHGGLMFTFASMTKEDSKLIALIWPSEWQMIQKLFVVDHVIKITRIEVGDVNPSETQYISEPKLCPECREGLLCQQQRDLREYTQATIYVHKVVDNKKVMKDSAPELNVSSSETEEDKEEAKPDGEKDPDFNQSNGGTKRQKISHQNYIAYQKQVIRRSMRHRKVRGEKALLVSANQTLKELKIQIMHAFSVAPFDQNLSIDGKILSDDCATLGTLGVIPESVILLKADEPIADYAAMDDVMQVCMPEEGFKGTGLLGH
Outline: as §1

[5] = target: T4, USP5 (UniProt P45974)
T4 sequence (whole entry): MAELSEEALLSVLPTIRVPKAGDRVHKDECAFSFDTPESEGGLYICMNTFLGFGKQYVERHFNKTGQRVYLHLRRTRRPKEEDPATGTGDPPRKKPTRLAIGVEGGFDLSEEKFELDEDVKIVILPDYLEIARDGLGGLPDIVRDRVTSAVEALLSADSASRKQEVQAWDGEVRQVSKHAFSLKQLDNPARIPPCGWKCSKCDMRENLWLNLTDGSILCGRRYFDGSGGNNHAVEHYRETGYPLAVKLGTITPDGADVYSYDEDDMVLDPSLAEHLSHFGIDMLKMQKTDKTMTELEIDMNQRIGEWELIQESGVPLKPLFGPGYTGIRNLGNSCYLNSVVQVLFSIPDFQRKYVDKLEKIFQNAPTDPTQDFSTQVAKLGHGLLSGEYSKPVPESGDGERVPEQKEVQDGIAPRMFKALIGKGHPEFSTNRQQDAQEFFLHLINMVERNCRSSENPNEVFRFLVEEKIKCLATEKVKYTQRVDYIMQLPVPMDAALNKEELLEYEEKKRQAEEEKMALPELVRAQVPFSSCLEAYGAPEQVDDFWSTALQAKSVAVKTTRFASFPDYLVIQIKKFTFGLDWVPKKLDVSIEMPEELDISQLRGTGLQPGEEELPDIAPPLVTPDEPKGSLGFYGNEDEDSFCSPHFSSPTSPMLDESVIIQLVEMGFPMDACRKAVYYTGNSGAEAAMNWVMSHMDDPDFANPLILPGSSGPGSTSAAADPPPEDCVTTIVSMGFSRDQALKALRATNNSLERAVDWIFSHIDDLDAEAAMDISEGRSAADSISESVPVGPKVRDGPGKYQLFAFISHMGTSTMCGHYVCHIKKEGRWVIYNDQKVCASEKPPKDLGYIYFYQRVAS
Outline: as §1

[6] = target: USP54 (UniProt Q70EL1)
Chain of USP54 (Q70EL1 whole entry): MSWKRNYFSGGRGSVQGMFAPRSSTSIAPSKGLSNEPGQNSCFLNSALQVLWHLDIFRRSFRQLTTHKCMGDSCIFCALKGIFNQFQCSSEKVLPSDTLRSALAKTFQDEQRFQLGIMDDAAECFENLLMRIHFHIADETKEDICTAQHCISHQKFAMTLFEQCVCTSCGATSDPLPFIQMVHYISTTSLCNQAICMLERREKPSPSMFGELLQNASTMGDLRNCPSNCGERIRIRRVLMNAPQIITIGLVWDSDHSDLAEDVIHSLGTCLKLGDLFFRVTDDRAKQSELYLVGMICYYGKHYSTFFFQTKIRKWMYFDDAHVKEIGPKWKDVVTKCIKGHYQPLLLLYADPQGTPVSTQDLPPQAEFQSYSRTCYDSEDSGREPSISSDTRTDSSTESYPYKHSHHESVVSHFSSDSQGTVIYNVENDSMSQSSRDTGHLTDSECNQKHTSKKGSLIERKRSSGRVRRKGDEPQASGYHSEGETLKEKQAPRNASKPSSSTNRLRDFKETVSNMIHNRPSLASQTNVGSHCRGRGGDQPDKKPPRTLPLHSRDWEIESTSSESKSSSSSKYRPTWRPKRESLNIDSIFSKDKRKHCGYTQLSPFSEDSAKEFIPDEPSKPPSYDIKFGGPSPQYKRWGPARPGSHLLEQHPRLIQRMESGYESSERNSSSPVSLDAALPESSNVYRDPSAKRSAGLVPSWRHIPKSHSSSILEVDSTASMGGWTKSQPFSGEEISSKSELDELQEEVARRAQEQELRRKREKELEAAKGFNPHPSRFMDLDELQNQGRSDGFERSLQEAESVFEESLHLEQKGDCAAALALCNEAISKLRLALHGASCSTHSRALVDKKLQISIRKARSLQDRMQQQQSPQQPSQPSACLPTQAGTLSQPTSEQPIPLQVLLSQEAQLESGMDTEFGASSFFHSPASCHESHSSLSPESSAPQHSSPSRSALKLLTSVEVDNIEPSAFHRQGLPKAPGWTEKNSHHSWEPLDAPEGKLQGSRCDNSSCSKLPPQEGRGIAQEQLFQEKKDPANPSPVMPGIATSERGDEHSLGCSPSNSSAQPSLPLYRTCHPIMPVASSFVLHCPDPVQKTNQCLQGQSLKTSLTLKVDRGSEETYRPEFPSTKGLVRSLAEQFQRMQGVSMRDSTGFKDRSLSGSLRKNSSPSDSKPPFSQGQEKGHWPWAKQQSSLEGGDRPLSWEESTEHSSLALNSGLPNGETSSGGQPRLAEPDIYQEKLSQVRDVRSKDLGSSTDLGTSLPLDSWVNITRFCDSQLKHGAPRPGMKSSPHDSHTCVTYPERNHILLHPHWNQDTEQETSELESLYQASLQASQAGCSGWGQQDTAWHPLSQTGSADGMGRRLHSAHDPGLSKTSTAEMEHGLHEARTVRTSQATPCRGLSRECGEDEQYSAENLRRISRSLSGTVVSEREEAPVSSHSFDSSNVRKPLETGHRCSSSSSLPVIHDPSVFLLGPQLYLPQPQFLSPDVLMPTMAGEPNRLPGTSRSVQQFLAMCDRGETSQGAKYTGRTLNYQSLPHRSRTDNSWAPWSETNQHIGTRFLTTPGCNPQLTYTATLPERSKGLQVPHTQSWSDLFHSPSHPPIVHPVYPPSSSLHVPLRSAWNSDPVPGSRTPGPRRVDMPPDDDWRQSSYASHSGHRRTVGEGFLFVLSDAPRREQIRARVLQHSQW
Outline: as §1

[7] = target: USP7 (UniProt Q93009)
Outline: as §1

[8] = target: T5, USP8 (UniProt P40818)
T5 sequence (whole entry): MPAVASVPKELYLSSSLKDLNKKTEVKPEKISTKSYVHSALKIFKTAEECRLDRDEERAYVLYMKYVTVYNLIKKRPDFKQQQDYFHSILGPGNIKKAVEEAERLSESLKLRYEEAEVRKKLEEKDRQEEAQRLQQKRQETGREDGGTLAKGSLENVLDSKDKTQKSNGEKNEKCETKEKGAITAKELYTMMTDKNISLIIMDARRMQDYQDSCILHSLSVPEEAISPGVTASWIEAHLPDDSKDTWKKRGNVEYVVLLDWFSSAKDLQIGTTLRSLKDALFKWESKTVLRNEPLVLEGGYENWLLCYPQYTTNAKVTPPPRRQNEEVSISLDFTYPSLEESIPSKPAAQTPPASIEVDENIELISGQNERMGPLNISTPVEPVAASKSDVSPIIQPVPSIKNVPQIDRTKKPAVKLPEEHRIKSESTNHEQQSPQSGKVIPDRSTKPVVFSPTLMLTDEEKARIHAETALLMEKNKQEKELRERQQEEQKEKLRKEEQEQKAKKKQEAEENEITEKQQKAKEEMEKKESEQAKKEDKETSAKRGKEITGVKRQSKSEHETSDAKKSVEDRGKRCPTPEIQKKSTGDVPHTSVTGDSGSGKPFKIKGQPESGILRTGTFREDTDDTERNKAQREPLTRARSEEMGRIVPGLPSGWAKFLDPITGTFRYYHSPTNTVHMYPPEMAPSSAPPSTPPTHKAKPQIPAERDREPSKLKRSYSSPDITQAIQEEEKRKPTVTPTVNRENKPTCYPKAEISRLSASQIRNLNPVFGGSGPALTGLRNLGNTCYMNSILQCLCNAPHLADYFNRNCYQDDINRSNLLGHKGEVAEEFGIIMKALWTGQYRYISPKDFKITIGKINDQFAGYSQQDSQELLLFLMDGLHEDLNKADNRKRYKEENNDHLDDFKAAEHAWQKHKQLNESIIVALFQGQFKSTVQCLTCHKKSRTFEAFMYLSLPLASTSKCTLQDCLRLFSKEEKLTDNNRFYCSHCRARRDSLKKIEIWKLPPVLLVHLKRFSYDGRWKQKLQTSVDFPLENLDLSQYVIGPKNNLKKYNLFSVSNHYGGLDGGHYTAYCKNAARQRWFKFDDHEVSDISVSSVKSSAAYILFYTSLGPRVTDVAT
Outline: as §1

[9] = target: USP9X (UniProt Q93008)
Chain of USP9X (Q93008 whole entry): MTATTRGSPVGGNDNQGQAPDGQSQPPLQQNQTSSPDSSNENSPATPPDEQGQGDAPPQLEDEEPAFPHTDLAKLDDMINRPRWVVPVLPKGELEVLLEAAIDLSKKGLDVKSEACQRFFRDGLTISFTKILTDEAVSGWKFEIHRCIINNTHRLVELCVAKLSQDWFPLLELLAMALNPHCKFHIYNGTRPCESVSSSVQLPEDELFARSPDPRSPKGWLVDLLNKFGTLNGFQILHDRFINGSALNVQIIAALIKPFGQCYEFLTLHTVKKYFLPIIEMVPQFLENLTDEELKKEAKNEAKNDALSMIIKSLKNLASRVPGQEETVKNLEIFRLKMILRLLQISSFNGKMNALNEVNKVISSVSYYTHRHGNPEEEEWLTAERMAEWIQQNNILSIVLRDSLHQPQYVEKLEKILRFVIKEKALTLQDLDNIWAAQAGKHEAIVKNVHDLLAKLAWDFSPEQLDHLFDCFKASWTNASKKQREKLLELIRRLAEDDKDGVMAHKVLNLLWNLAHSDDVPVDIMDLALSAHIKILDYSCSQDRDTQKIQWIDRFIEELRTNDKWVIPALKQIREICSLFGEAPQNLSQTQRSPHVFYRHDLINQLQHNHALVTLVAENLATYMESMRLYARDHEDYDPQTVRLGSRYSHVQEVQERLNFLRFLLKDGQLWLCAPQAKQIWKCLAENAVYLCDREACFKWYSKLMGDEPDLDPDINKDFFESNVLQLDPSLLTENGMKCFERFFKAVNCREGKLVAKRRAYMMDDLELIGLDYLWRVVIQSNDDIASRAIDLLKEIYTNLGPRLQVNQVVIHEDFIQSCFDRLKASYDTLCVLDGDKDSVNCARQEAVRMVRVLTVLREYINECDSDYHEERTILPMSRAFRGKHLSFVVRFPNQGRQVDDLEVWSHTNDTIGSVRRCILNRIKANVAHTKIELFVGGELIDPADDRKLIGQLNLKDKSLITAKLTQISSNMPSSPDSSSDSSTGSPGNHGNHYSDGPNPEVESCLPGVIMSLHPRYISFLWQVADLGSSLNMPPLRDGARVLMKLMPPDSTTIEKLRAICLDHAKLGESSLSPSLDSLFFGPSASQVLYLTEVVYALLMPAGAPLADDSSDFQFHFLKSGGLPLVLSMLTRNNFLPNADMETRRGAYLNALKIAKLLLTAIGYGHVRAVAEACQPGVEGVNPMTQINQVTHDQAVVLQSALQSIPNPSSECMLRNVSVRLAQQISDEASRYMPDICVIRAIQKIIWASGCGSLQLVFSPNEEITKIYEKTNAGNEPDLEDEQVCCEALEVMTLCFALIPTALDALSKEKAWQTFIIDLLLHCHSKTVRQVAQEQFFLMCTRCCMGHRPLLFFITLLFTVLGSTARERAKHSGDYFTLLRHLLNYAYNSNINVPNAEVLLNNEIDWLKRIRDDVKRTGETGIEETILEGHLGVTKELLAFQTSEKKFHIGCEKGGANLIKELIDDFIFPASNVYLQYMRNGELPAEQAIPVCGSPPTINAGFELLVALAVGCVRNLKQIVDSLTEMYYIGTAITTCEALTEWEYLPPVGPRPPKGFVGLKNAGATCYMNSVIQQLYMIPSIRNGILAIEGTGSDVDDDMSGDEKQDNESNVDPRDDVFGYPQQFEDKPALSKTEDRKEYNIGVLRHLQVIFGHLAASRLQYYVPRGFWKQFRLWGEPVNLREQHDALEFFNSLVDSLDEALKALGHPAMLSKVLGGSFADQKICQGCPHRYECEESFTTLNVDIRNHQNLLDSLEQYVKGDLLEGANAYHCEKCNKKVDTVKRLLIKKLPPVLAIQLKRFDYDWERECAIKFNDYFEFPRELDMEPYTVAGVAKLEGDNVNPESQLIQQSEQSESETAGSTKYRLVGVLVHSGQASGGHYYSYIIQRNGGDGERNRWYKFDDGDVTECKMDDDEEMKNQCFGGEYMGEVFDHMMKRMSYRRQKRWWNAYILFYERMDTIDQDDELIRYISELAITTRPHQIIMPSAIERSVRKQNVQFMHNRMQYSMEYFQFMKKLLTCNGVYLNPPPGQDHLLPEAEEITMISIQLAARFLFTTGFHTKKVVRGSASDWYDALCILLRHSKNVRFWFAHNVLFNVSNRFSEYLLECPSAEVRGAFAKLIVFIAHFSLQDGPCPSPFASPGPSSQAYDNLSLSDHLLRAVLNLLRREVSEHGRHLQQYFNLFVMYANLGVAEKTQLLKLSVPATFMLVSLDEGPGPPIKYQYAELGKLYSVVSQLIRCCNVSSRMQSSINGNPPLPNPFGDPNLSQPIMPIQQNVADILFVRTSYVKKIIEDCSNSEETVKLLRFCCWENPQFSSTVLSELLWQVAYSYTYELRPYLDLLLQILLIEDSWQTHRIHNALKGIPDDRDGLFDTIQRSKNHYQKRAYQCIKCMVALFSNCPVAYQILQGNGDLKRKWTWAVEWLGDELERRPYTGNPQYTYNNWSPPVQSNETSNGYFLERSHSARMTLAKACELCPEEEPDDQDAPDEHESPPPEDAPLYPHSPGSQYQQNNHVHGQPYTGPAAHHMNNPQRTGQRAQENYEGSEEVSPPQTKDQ
Outline: as §1

[10] = target: UniProt O00487
Chain of UniProt O00487 (O00487 whole entry): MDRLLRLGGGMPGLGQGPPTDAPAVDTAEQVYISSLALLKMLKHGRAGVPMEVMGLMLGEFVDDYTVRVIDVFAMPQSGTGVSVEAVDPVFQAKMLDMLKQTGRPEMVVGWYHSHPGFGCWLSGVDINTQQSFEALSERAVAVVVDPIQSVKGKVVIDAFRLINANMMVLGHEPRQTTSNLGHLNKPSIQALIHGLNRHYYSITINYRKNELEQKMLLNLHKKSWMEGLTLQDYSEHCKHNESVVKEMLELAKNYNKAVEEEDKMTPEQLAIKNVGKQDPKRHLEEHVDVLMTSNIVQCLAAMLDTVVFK
Outline: as §1

Measured: log2 ratio of Biotin-Ahx-Ub-VS probe labelling

Cl.O=C(CCl)N1CC(c2ccc(Br)cn2)C1
active: [7] -1.29
inactive: [1] 0.0546 | [2] -0.129 | [3] -0.944 | [4] -0.383 | [5] 0.197 | [6] 0.556 | [8] -0.318 | [9] -0.297 | [10] -0.285
